Assay results: PubChem BioAssay AID1981 (Southern Research Specialized Biocontainment Screening …, 2009)
In all, about 2,200 compounds went through this assay and about 480 (22%) were called active. Only a sample is shown. Potency and affinity values are given separately. A number with no mark means an inactive call. No rule for the calls is given here.

Experiment: S. Typhimurium GFP fluorescence modified counterscreen for PhoP regulon inhibitor project dose response (AID 1981);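 also: 0% = induced DMSO wells and 100% = uninduced wells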
Conditions: 4 h; series mostly up to 150 µM; inhibition: at the top concentration

Question: For CCOC(=O)C1=NNC2(c3ccc(Cl)cc3)C(=O)N(c3cc(C)cc(C)c3)C(=O)C12 (configuration not stated), which “inhibition” value is on record?
Answer: -7.93%

Question: With CCn1nc(C(=O)OC(C(=O)c2c[nH]c3ccccc23)c2ccccc2)c2ccccc2c1=O (configuration not stated) as the compound, how does the “inhibition” value read?
Answer: 39.2%

Question: Which “inhibition” value does the source give for COc1cccc(/C=N/NC(=O)c2ccc(-c3ccccc3)cc2)c1O here?
Answer: 11.6%

Question: Which “inhibition” value does the source give for Cc1ccc(/C=N/NC(=O)Cn2cnc3ccccc32)o1 here?
Answer: -14.7%

Question: Which “inhibition” value does the source give for c1ccc2c(N3CCCCCC3)nc(-c3ccncc3)nc2c1 here?
Answer: 1.68%

Question: Which “inhibition” value does the source give for Brc1ccc(OCCn2ccnc2)cc1 here?
Answer: 11.1%

Question: With Oc1ccccc1-c1nc(/C=C/c2ccccc2)nn1-c1ccccc1 as the compound, how does the “inhibition” value read?
Answer: -36.1%

Question: For CC(C)OC(=O)c1ccc(NC(=O)c2ccccc2)cc1, which “inhibition” value is on record?
Answer: -11.2%

Question: Which “inhibition” value does the source give for Cc1cc(C)c(NC(=S)NC(=O)c2ccc(-c3ccccc3)cc2)c(C)c1 here?
Answer: 2.08%

Question: For O=C(Cc1cccs1)N(c1ccccc1)C1C=CS(=O)(=O)C1 (configuration not stated), which “inhibition” value is on record?
Answer: -11.7%

Question: With Oc1[nH]c(=S)sc1/C=C1\C(c2ccccc2)=Nc2ccccc21 as the compound, how does the “inhibition” value read?
Answer: -4.64%

Question: Which “inhibition” value does the source give for Oc1ccc(Br)cc1-c1ccn[nH]1 here?
Answer: -8.94%

Question: With O=C(CSc1nc2ccccc2[nH]1)Nc1ccc(F)c(F)c1 as the compound, how does the “inhibition” value read?
Answer: -2.94%

Question: Which “inhibition” value does the source give for Cc1ccc(O)c(-c2cc(-c3ccccc3C)[nH]n2)c1 here?
Answer: 15.8%

Question: Which “inhibition” value does the source give for Clc1c(OCCCn2ccnc2)ccc2ccccc12 here?
Answer: -2.83%

Question: Which “inhibition” value does the source give for Cc1ccc(C)n1-c1cc([N+](=O)[O-])ccc1-n1ccnc1 here?
Answer: 1.81%

Question: With CN(CCO)Cc1csc2ccc(Br)cc12 as the compound, how does the “inhibition” value read?
Answer: 10.8%

Question: Which “inhibition” value does the source give for O=C(Nc1cccc2ccccc12)OC1C=CS(=O)(=O)C1 (configuration not stated) here?
Answer: 0.66%

Question: Which “inhibition” value does the source give for CN(C)C=NC(=O)c1[nH]c2ccc(Cl)cc2c1-c1ccccc1 here?
Answer: -3.96%

Question: With Cn1cnnc1SCC(=O)Nc1cccc(C(=O)O)c1 as the compound, how does the “inhibition” value read?
Answer: -3.44%

Question: For Cc1nnc(SC(C)C(=O)Nc2ccc(S(=O)(=O)N3CCCCCC3)cc2)s1 (configuration not stated), which “inhibition” value is on record?
Answer: -5.05%

Question: With CCOC(=O)N1CCN(C(=O)c2cn(CC(C)C)c(=O)c3c2c2ccccc2n3C)CC1 as the compound, how does the “inhibition” value read?
Answer: -15.5%

Question: With CCOC(=O)c1cn(CC)c2cc(N3CCOCC3)c(F)cc2c1=O as the compound, how does the “inhibition” value read?
Answer: -4.83%

Question: With N#CC1=C(S)N(c2ccccc2)C(c2ccc(-c3ccccc3Cl)o2)NC1=O (configuration not stated) as the compound, how does the “inhibition” value read?
Answer: 38.9%

Question: Which “inhibition” value does the source give for Cc1ccc(O)c(-c2cc(-c3cccc(F)c3)n[nH]2)c1 here?
Answer: 17.5%

Question: Which “inhibition” value does the source give for Cc1ccc2nc(C)c(CN3CCN(c4ccc([N+](=O)[O-])cc4Cl)CC3)n2c1 here?
Answer: 6.83%

Question: With O=S(=O)(Nc1ccc(Cc2ccncc2)cc1)c1ccc(Br)s1 as the compound, how does the “inhibition” value read?
Answer: -5.89%

Question: For Nc1ccc2oc(=O)c3ccccc3c2c1, which “inhibition” value is on record?
Answer: 15.3%

Question: For Nc1ccc2oc3ccc(N)cc3c(=O)c2c1, which “inhibition” value is on record?
Answer: 5.55%

Question: With COc1ccc(-n2ncc(S(=O)(=O)c3ccccc3)c2-c2ccc(Cl)cc2)cc1 as the compound, how does the “inhibition” value read?
Answer: -1.69%

Question: For COc1ccc2nc(SCC(=O)N(C)C3CCCCC3)c(C#N)cc2c1, which “inhibition” value is on record?
Answer: 11.2%

Question: For CCCn1c(SCC(=O)NCCc2ccccc2)nnc1-c1cccnc1, which “inhibition” value is on record?
Answer: -17.2%
